# About 8,800 targets were measured; listed, in parts, are those with a hit and a random draw of the rest. About 0.5% of all pairs of compound and target were hits. Unmarked numbers belong to inactive results.
# How the values were obtained:
# Experiment in all cases: log2 fold change, soluble protein after heating vs DMSO (PISA); higher = thermal stabilisation; K562 lysate, 10 uM; active = over 0.2 and 3.5 SD of the protein, either way, in both replicates (recomputed)
# [1] = compound: Cc1cn(-c2cc(NC(=O)c3ccc(C)c(Nc4nccc(-c5cccnc5)n4)c3)cc(C(F)(F)F)c2)cn1 [nilotinib]
# Method in brief: (§1)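 K562 pellets were dounce-homogenised in PBS pH 7.4 with 1 mM MgCl2, and the crude extract at 1 mg/mL protein was treated with 10 μM compound for 30 min. Aliquots were heated for 3 min across 48°C-58°C, pooled, and brought to 0.5% NP-40 at 4°C; soluble protein was the supernatant after 21,000xg for 90 min. Soluble protein was quantified by TMTpro 16plex LC-MS/MS with channel sums equalised, and reported as log2 fold change in thermal stability against DMSO controls, with values from duplicates.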
# [2] = compound: Cc1nc(Nc2n[nH]c3c2CN(C(=O)N[C@H](CN(C)C)c2ccccc2)C3(C)C)c2sccc2n1
# Method in brief: as §1
# [3] = compound: Cc1nc(Nc2ncc(C(=O)Nc3c(C)cccc3Cl)s2)cc(N2CCN(CCO)CC2)n1 [dasatinib]
# Method in brief: as §1
# [4] = compound: Cc1ncc(-c2ccnc(Nc3ccc(S(C)(=O)=O)cc3)n2)n1C(C)C
# Method in brief: as §1
# [5] = compound: Cn1cc(-c2ccc3c(c2)CCN3C(=O)Cc2cccc(C(F)(F)F)c2)c2c(N)ncnc21
# Method in brief: as §1
# [6] = compound: Cn1cc(CNCC2CCN(c3ncc(C(=O)NO)cn3)CC2)c2ccccc21 [quisinostat]
# Method in brief: as §1
# [7] = compound: Cn1cncc1[C@@](N)(c1ccc(Cl)cc1)c1ccc2c(c1)c(-c1cccc(Cl)c1)cc(=O)n2C [tipifarnib]
# Method in brief: as §1
# [8] = compound: NC(=O)Nc1cc(-c2cccc(F)c2)sc1C(=O)N[C@H]1CCCNC1
# Method in brief: as §1
# [9] = compound: NC(=O)c1cnc(N[C@@H]2CCCC[C@@H]2N)nc1Nc1cccc(-n2nccn2)c1
# Method in brief: as §1
# [10] = compound: NC1(c2ccc(-c3nc4ccn5c(=O)[nH]nc5c4cc3-c3ccccc3)cc2)CCC1
# Method in brief: as §1
# Chain of UniProt Q14318 (Q14318 whole entry, looked up): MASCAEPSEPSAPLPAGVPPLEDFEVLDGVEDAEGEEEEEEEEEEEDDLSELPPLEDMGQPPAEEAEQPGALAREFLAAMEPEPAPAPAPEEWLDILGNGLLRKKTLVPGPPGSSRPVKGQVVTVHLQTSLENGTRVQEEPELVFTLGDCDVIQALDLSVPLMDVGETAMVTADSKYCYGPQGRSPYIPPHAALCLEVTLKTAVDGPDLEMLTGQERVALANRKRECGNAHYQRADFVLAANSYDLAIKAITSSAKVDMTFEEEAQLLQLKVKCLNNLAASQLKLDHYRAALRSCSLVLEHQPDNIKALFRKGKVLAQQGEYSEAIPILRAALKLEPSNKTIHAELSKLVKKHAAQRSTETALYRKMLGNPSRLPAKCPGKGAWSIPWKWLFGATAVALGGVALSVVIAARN
# Chain of UniProt Q9H410 (Q9H410 whole entry, looked up): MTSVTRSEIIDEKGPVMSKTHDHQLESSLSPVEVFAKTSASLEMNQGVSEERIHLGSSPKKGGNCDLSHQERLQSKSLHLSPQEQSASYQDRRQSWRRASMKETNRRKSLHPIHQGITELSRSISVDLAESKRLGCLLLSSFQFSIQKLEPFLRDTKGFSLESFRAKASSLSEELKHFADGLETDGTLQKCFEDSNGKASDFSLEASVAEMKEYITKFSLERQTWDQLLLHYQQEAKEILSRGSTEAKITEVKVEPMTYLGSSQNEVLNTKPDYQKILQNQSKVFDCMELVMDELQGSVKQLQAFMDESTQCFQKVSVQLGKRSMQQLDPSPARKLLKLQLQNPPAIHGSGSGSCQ
# Chain of UniProt Q6PIJ6 (Q6PIJ6 whole entry, looked up): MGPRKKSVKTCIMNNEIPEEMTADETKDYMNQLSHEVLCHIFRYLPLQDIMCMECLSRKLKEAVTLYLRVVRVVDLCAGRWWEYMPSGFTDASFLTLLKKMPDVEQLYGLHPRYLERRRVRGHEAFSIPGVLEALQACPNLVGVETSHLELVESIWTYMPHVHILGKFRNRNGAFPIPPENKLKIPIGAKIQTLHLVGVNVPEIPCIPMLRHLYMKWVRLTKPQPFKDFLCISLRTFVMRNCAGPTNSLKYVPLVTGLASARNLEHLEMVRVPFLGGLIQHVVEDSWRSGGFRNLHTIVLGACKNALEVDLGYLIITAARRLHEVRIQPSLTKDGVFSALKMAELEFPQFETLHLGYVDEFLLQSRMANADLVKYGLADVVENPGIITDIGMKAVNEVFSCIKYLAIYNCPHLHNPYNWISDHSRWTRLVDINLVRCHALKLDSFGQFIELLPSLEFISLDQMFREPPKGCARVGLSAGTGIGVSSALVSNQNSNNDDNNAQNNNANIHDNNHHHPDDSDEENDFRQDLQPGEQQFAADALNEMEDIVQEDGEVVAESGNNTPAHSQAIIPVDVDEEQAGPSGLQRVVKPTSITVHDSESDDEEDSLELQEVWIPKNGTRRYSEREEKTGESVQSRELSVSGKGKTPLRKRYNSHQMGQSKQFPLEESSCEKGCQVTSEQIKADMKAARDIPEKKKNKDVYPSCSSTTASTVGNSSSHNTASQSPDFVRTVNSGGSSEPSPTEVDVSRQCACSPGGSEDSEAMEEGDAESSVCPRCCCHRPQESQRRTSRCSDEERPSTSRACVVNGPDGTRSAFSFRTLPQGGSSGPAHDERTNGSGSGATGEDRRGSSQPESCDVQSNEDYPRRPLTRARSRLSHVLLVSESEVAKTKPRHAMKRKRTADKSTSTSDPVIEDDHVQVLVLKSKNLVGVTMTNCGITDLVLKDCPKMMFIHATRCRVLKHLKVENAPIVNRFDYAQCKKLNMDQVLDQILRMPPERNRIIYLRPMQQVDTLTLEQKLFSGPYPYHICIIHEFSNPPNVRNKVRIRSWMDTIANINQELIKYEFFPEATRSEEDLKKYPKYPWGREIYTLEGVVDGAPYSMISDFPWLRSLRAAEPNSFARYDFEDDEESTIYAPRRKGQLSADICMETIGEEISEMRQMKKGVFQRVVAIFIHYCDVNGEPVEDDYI
# Chain of UniProt Q13144 (Q13144 whole entry, looked up): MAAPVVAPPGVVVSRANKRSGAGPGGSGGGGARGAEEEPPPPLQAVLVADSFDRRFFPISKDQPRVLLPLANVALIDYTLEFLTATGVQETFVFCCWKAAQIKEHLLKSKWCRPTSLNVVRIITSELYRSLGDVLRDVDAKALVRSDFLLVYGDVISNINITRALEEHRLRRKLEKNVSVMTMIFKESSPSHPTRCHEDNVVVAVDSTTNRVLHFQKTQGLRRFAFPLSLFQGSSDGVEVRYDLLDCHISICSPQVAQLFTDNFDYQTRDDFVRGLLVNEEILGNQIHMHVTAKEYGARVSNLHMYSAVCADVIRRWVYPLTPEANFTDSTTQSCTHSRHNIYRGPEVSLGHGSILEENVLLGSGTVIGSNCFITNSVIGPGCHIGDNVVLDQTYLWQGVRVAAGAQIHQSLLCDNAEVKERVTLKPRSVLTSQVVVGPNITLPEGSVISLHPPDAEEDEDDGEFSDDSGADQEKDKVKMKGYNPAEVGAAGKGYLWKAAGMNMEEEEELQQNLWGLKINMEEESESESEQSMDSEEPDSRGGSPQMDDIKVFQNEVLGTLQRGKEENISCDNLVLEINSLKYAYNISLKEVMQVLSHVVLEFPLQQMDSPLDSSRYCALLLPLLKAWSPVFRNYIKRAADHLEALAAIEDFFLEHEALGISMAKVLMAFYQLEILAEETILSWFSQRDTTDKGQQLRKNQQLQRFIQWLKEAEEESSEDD
# Chain of UniProt P23919 (P23919 whole entry, looked up): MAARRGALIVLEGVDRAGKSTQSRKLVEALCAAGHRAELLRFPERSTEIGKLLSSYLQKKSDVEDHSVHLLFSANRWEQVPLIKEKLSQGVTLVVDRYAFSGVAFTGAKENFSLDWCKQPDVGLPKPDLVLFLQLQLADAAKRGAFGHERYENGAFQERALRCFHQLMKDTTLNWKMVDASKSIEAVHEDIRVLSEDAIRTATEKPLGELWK
# Chain of UniProt Q8TAG9 (Q8TAG9 whole entry, looked up): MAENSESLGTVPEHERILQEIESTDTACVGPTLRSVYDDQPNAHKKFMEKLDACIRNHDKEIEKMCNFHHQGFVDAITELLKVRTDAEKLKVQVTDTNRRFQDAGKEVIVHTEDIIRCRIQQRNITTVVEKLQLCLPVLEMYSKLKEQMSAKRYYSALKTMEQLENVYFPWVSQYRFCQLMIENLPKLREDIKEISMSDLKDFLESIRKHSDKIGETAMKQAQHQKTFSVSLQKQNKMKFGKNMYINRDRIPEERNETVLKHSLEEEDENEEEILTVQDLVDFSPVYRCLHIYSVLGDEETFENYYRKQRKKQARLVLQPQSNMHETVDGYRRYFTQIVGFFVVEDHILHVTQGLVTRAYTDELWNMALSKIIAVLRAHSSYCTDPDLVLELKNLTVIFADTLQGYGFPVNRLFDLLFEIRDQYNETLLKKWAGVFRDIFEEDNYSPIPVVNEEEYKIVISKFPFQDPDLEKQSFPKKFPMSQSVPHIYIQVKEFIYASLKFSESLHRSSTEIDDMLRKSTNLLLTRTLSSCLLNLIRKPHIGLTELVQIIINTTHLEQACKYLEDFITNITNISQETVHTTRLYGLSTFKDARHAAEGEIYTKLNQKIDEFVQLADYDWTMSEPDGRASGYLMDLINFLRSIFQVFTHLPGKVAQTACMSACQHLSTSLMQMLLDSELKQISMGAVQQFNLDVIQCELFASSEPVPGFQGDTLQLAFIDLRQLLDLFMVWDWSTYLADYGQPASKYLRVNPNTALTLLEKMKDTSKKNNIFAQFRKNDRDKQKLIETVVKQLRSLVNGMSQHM
# Chain of UniProt Q8IV48 (Q8IV48 whole entry, looked up): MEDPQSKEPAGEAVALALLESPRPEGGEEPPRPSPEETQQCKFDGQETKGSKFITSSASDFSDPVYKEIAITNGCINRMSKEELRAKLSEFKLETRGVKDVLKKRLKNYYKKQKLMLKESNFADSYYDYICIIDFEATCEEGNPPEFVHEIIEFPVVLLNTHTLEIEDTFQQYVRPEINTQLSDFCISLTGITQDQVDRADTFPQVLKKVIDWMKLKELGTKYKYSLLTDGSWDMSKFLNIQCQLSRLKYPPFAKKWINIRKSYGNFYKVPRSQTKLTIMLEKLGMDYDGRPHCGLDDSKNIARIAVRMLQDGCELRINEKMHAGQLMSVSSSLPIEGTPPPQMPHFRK
# Chain of UniProt Q7L8L6 (Q7L8L6 whole entry, looked up): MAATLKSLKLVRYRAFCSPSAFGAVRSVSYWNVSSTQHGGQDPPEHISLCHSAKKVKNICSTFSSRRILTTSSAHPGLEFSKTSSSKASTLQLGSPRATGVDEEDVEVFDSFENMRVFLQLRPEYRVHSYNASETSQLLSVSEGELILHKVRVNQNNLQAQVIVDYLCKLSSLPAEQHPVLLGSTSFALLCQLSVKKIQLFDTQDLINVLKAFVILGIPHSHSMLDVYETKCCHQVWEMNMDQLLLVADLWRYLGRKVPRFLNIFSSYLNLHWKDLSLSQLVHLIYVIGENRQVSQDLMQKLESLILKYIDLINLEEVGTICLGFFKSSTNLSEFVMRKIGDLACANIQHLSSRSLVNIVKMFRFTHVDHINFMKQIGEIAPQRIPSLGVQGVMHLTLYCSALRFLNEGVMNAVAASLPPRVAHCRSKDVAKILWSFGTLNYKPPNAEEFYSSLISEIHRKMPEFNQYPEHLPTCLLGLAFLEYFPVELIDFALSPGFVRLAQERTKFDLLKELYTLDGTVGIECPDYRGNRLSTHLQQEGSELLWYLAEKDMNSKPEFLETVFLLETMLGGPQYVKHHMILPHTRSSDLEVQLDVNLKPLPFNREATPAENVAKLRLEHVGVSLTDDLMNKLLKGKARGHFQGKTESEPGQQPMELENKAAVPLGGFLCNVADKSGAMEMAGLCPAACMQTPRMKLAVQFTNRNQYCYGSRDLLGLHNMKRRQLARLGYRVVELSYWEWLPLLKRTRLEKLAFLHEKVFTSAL
# Chain of UniProt P41567 (P41567 whole entry, looked up): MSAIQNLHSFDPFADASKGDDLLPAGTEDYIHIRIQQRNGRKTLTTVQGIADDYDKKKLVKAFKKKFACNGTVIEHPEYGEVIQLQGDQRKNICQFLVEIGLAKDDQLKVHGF
Target,log2 fold change [1],log2 fold change [2],log2 fold change [3],log2 fold change [4],log2 fold change [5],log2 fold change [6],log2 fold change [7],log2 fold change [8],log2 fold change [9],log2 fold change [10]
FBXO38 (UniProt Q6PIJ6),0.157,-0.203,-0.03,-0.125,-0.069,-0.028,-0.071,0.026,-0.031,0.012
FAM83A (UniProt Q86UY5),-0.007,-0.069,-0.028,-0.016,-0.033,-0.088,-0.08,0.034,0.004,-0.019
"FADS1, A0A0A0MR51",0.065,-0.078,0.04,0.02,0.079,0.004,0.069,0.008,-0.114,0.022
FIBP (UniProt O43427),-0.001,0.036,0.013,-0.024,-0.043,0.019,-0.037,0.024,0,0
ERCC4 (UniProt Q92889),-0.047,-0.002,0.01,-0.05,0.033,-0.105,-0.007,0.041,0.027,-0.004
ENO1 isoform 2 (UniProt P06733),0.01,-0.009,0.021,-0.036,-0.012,-0.038,0.035,-0.007,-0.008,0.004
FAM118B (UniProt Q9BPY3),-0.018,0.002,-0.039,-0.009,-0.008,-0.06,-0.015,0.021,0.032,-0.007
FASTKD5 (UniProt Q7L8L6),-0.072,0.032,-0.006,0.113,-0.027,-0.053,0.003,0.004,0.054,0.013
FNTB (UniProt P49356),-0.005,0.016,0.018,-0.04,-0.022,-0.002,0.239 (active),0.003,-0.011,-0.027
DTYMK (UniProt P23919),-0.003,0.002,-0.072,-0.007,-0.025,-0.009,0.017,0.045,-0.024,-0.007
ENSA isoform 3 (UniProt O43768),-0.022,-0.011,0.07,0.013,-0.002,0.051,-0.002,-0.025,-0.029,0.021
FANCD2 isoform 1 (UniProt Q9BXW9),0.015,-0.002,-0.066,0.048,0,-0.238 (active),-0.037,0.018,0.033,-0.124
EIF1 (UniProt P41567),0.126,0.084,0.001,0.142,-0.03,0.133,0,-0.018,-0.076,-0.032
EXOC6 (UniProt Q8TAG9),-0.002,0.01,-0.063,0.022,0.064,-0.023,-0.044,0.068,0.024,-0.064
FTSJ3 (UniProt Q8IY81),0.001,-0.025,0.021,0.016,-0.001,0.066,-0.046,0.047,0.033,-0.015
ELAVL4 (UniProt P26378),-0.07,-0.062,0.006,0.092,0.039,-0.07,-0.06,0.07,0.01,0.024

Target,log2 fold change [1],log2 fold change [2],log2 fold change [3],log2 fold change [4],log2 fold change [5],log2 fold change [6],log2 fold change [7],log2 fold change [8],log2 fold change [9],log2 fold change [10]
ESPL1 (UniProt Q14674),-0.013,0.006,0.044,0.054,0.02,0.066,-0.024,0.021,-0.014,-0.055
FAM120B (UniProt Q96EK7),-0.067,-0.017,-0.033,-0.008,0.017,-0.062,0.05,0.015,-0.029,-0.048
EIF2B5 (UniProt Q13144),-0.004,0.037,-0.015,0.008,0.01,-0.002,-0.006,0.038,-0.01,-0.011
GGT7 (UniProt Q9UJ14),-0.061,-0.023,-0.083,0.014,-0.012,0.092,-0.008,0.071,0.007,0.02
EPS8L2 (UniProt Q9H6S3),-0.011,0.05,0.051,-0.121,0.053,0.013,0.013,0.058,-0.01,0.013
DST (UniProt Q03001),-0.002,-0.035,-0.023,0.045,-0.06,-0.118,0.069,0.022,0.027,-0.107
ERI1 (UniProt Q8IV48),0.004,-0.008,-0.012,0.035,0.041,-0.019,0.043,0.08,-0.019,0.058
EXTL2 (UniProt Q9UBQ6),0.07,-0.085,0.127,0.081,0.13,-0.146,0.017,0.035,-0.068,0.003
ELF2 (UniProt Q15723),0.032,-0.007,-0.105,0.065,0.068,0.026,-0.043,-0.035,-0.02,0.032
EIF2AK2 (UniProt P19525),-0.014,0.043,0.122,0.01,0.056,-0.087,-0.032,0.045,-0.013,-0.054
DSN1 (UniProt Q9H410),-0.006,0.023,-0.022,0.001,0.011,-0.015,-0.015,0.05,0.014,0.031
"EPB41, A0A2R8Y6D0",-0.033,0.312,0.091,-0.044,-0.021,-0.017,-0.055,0.043,-0.042,-0.054
FKBP8 isoform 2 (UniProt Q14318),-0.019,-0.055,-0.056,0.014,0.011,-0.21,-0.005,0.067,0.02,0.005
FARSB (UniProt Q9NSD9),-0.019,-0.005,-0.019,0.006,0.032,-0.001,0.02,0.027,0.002,-0.014
EIF2D (UniProt P41214),-0.034,0.028,-0.027,-0.009,0.002,-0.064,0.024,0.04,0.008,-0.041

# Reference: the supplement of paper PMC10849652
